{"source": "PubChem BioAssay AID463173", "about": "(ICCB-Longwood Screening Facility, Harvard Medical School, 2010)", "note": "Out of some 52,000 compounds screened, about 1,700 (3.3%) were called active. What follows is part of a selection rich in actives, with near analogues and random picks from the rest. Values without a mark were called inactive. Cut-off read from the data, not from the text of the source: active = survival mostly below about 52% (no sharp cut-off); inactive = mostly above about 56%.", "data": [{"test_system": "Wild type", "assay": "S. aureus survival, RN4220 and DeltatarO strains – OD600, teichoic acid synthesis inhibitors, primary screen (AID 463173)", "details": "S. aureus RN4220 wild type/DeltatarO growth, OD600, 18 h, hits give low values, screened at 18.75 µg/mL (by protocol)", "values": [{"compound": "COc1cc(NC(=O)c2noc3c2CC(C(C)(C)C)CC3)cc(OC)c1OC", "note": "(centres undefined)", "survival": "68%"}, {"compound": "CCOc1ccc(-c2cn3c(n2)sc2cc(C(=O)NCCCN(CC)CC)ccc23)cc1", "survival": "2% (active)"}, {"compound": "Cc1cccc(Nc2nc(-c3ccccc3)nc3ccccc23)c1", "survival": "-1% (active)"}, {"compound": "CCOC(=O)c1c(NC(=O)CS(=O)(=O)c2ccc(C)cc2)sc2c1CCC(C)C2", "note": "(centres undefined)", "survival": "73%"}, {"compound": "CCC(=O)N1CCc2cc(Br)cc(S(=O)(=O)N3CCC(C(=O)Nc4ccccc4F)CC3)c21", "survival": "80%"}, {"compound": "CCOc1ccc(Cn2c(CNS(=O)(=O)c3ccc(CC)cc3)nc3cccnc32)cc1", "survival": "69%"}, {"compound": "COC(=O)c1c(NC(=O)COc2ccc(C(C)C)cc2)sc2c1CCCC2", "survival": "51%"}, {"compound": "Cc1ccc(-c2cn3c(n2)sc2cc(C(=O)NCCCN4CCCCCC4)ccc23)cc1", "survival": "-1% (active)"}, {"compound": "COc1ccc(CCNC(=O)CN(c2cc(C(F)(F)F)ccc2Cl)S(C)(=O)=O)cc1", "survival": "68%"}, {"compound": "CC1CCCN(c2nc3nonc3nc2Nc2cccc(Cl)c2)C1", "note": "(centres undefined)", "survival": "0% (active)"}, {"compound": "CCCCC(=O)N1c2ccccc2C(C)(c2ccccc2)CC1(C)C", "note": "(centres undefined)", "survival": "-2% (active)"}, {"compound": "CCOC(=O)CN(Cc1ccccc1)C(C(=O)NC1CCCCC1)c1ccccc1", "note": "(centres undefined)", "survival": "-2% (active)"}, {"compound": "O=C(NCc1ccccn1)c1cc2n(n1)C(C(F)(F)F)CC(c1ccco1)N2", "note": "(centres undefined)", "survival": "108%"}, {"compound": "CCCc1nn2c(=O)cc(COC(=O)c3ccc(NC(=O)COc4ccccc4)cc3)nc2s1", "survival": "83%"}, {"compound": "COCCNC(=O)C1=CC(c2ccc3c(c2)OCO3)=NS(=O)(=O)N1C", "survival": "103%"}, {"compound": "CCOc1ccc(C(=O)c2cn(Cc3ccccc3OC)c3cc4c(cc3c2=O)OCCO4)cc1", "survival": "80%"}, {"compound": "CCOC(=O)c1cnc2c(ccc3ccccc32)c1Nc1cccc(Cl)c1", "survival": "23%"}, {"compound": "Cc1ccc(Cl)cc1NC(=O)C(NS(=O)(=O)c1ccc2c(c1)CCC(=O)N2)c1ccccc1", "note": "(centres undefined)", "survival": "70%"}, {"compound": "Cc1cccc(NC(=O)CSc2nc3ccccc3nc2N2CCCCC2)c1C", "survival": "70%"}, {"compound": "COc1ccc(NC(=O)c2cc3c(-c4ccccc4F)nn(C)c3s2)c(OC)c1", "survival": "38%"}, {"compound": "Cc1ccc(CNC(=O)C2CCCCN2S(=O)(=O)c2ccc(F)cc2)cc1", "note": "(centres undefined)", "survival": "91%"}, {"compound": "CCOc1ccc(-c2cc(NC(=O)Nc3ccccc3C(F)(F)F)c(C(=O)OC)s2)cc1", "survival": "72%"}, {"compound": "CCCCNC(=O)CSC1=Nc2ccccc2C2=NC(CCC(=O)NCc3ccccc3OC)C(=O)N12", "note": "(centres undefined)", "survival": "-2% (active)"}, {"compound": "CCCn1c(=O)sc2cc(NC(=O)c3ccccc3Cl)ccc21", "survival": "71%"}, {"compound": "Cc1nc2nc[nH]n2c(=O)c1NS(=O)(=O)c1ccc(Br)cc1", "survival": "84%"}, {"compound": "Cc1ccc(-c2nc3ccccn3c2Nc2c(C)cccc2C)o1", "survival": "-20% (active)"}, {"compound": "CCCNC(=O)c1ccc2c(c1)sc1nc(-c3ccc(C)cc3)cn12", "survival": "103%"}, {"compound": "COc1cc(NS(=O)(=O)c2ccc3c(c2)CCN3S(C)(=O)=O)cc(OC)c1", "survival": "73%"}, {"compound": "Cc1oc(-c2ccc(C(=O)NCCCOC(C)C)cc2)nc1CS(=O)(=O)c1ccccc1", "survival": "-6% (active)"}, {"compound": "CCc1ccccc1NC(=O)CCn1nc(C)c2c(C)n(-c3ccccc3)nc2c1=O", "survival": "88%"}, {"compound": "Cc1ccc2c(c1)C(c1ccccc1)N(C(=O)c1ccc(S(=O)(=O)N3CCCCC3)cc1)CC(=O)N2", "note": "(centres undefined)", "survival": "86%"}, {"compound": "COc1ccc2c(c1)CC(NC(=O)Nc1ccc(NC(C)=O)cc1)CO2", "note": "(centres undefined)", "survival": "121%"}, {"compound": "COc1ccc(NC(=O)CSc2ncc3c(n2)-c2ccccc2N(Cc2ccc(C)cc2)S3(=O)=O)cc1Cl", "survival": "134%"}, {"compound": "CCOc1ccccc1NC(=O)N1c2ccccc2Sc2ccccc21", "survival": "61%"}, {"compound": "Cc1ccc(CSCC(=O)N2CCN(c3ccccc3F)CC2)cc1", "survival": "45%"}, {"compound": "O=c1nc2sc3ccccc3n2c(=O)n1-c1ccc(Cl)c(Cl)c1", "survival": "27%"}, {"compound": "OCCCn1c(-c2ccc(F)cc2)csc1=Nc1ccc(F)cc1", "survival": "9% (active)"}, {"compound": "CCS(=O)(=O)N1CCN(Cc2ccccc2)CC1", "survival": "119%"}, {"compound": "Cc1ccc(-n2ncc(C(=O)N3CCN(c4ncccn4)CC3)c2C2CCN(C(=O)OC(C)(C)C)CC2)cc1", "survival": "71%"}, {"compound": "CCc1ccc(OCc2nc(-c3ccc(-n4cccc4)cc3)no2)cc1", "survival": "104%"}, {"compound": "CC1=C(C(=O)Nc2ccc(C)cc2C)C(c2cccs2)n2nc(SCc3ccccc3Cl)nc2N1", "note": "(centres undefined)", "survival": "76%"}, {"compound": "COc1ccc(C2CC(=O)N(Cc3ccc(F)cc3)c3ccccc3S2)cc1", "note": "(centres undefined)", "survival": "30%"}, {"compound": "COc1ccc(CCNc2nc(-c3ccc(F)cc3)cc(C(F)(F)F)n2)cc1OC", "survival": "142%"}, {"compound": "O=C(CSc1nccn1Cc1ccc(F)cc1)Nc1nc2ccccc2s1", "survival": "82%"}, {"compound": "COC(=O)c1c(NC(=O)/C(C#N)=C/c2ccc(OC)cc2)sc2c1C(C(=O)OC)CC2", "note": "(centres undefined)", "survival": "71%"}, {"compound": "CCCCN(CC)C(=O)CSc1nc2n[nH]c(C)c2c(=N)n1-c1cccc(Cl)c1", "survival": "-1% (active)"}, {"compound": "O=C(NCc1ccco1)c1ccc(COCC(F)(F)C(F)F)cc1", "survival": "98%"}, {"compound": "CCc1noc(-c2ccc(N3CCC(C)CC3)c([N+](=O)[O-])c2)n1", "survival": "93%"}, {"compound": "O=C1N(Cc2ccccc2)c2ccc(Cl)cc2C1(O)c1c[nH]c2ccccc12", "note": "(centres undefined)", "survival": "53%"}, {"compound": "COc1ccccc1C(=O)Nc1c(C(=O)N2CCN(c3ccccc3F)CC2)oc2ccccc12", "survival": "101%"}, {"compound": "CCOC(=O)c1sc2ncn(CC(=O)Nc3ccc(N(C)C)cc3)c(=O)c2c1C", "survival": "89%"}, {"compound": "CCN(C(=O)C(=O)Nc1ccc2nc3n(c(=O)c2c1)CCCCC3)c1ccc(F)cc1", "survival": "94%"}, {"compound": "Cc1ccc(OC(C)C(=O)NCC2(N3CCOCC3)CCCCC2)cc1C", "note": "(centres undefined)", "survival": "86%"}, {"compound": "COc1ccccc1N1CCN(C(=O)c2nc(-c3ccc(C)cc3)n3c2CCCCC3)CC1", "survival": "85%"}, {"compound": "Cc1cccc(Cc2c(C)nc3nc(SCc4ccccc4Cl)nn3c2C)c1", "survival": "-5% (active)"}, {"compound": "Nc1nn(-c2ccccc2)nc1C(=O)OCc1ccc(Cl)cc1", "survival": "59%"}, {"compound": "COc1ccc(C(=O)CSc2nc3cc(C(=O)NC4CCCC4)ccc3c(=O)n2CC2CCCO2)cc1", "note": "(centres undefined)", "survival": "76%"}, {"compound": "Cc1cc(SCC(=O)NCc2ccccc2)nc(=O)[nH]1", "survival": "70%"}, {"compound": "Cc1ccc(C(c2sc3nc(-c4ccco4)nn3c2O)N2CCOCC2)cc1", "note": "(centres undefined)", "survival": "77%"}, {"compound": "CCOc1ccc(S(=O)(=O)N(C(C)=O)c2ccc3oc(C)c(C(=O)OC)c3c2)cc1", "survival": "130%"}, {"compound": "CCc1ccc(NC(=O)Cn2c(=O)n(CCCCC(=O)NCc3ccccc3Cl)c(=O)c3ccccc32)cc1", "survival": "90%"}, {"compound": "CCN1CCN(c2oc(-c3ccc(COc4ccc(OC)cc4)o3)nc2C#N)CC1", "survival": "75%"}, {"compound": "CCOc1cc(C(=O)N2CCC(c3ccncc3)CC2)cc(OCC)c1OCC", "survival": "-1% (active)"}, {"compound": "Cc1ccc(Cl)cc1N1CCN(S(=O)(=O)c2ccc3c(c2)CC(=O)N3C)CC1", "survival": "113%"}, {"compound": "CCCSc1nc2sc3c(c2c(=O)n1-c1ccc(C)c(Cl)c1)CCN(C(C)=O)C3", "survival": "87%"}, {"compound": "COc1cccc(OCc2nc3ccccc3n2CCOc2cccc(C)c2)c1", "survival": "73%"}, {"compound": "CCOC(=O)C1CCN(C(=O)c2ccc3c(c2)sc2nc(-c4ccccc4)cn23)CC1", "survival": "42%"}, {"compound": "CCOc1ccccc1NC(=O)Cc1coc2c(C)c(C)ccc12", "survival": "114%"}, {"compound": "COCc1c(Br)c(C)nc2sc3c(=O)n(-c4cccc(Br)c4)nnc3c12", "survival": "87%"}, {"compound": "Cc1ccccc1C(=O)Nc1nc2c(s1)CC(C(C)(C)C)CC2", "note": "(centres undefined)", "survival": "124%"}, {"compound": "CCC(Sc1nncn2c1cc1occc12)C(=O)Nc1ccc(C)c(Cl)c1", "note": "(centres undefined)", "survival": "44%"}, {"compound": "Cc1ccc2nc(COc3ccccc3NC(=O)C(C)(C)C)cc(=O)n2c1", "survival": "66%"}, {"compound": "COC(=O)c1cc(S(=O)(=O)N2CCN(c3ccc(F)cc3)CC2)cn1C", "survival": "-6% (active)"}, {"compound": "Cc1ccc(C)c(CS(=O)(=O)c2cn(CC(=O)N(C(C)C)C(C)C)c3ccccc23)c1", "survival": "77%"}, {"compound": "COc1ccc(C(=O)NCC(c2ccc3c(c2)OCO3)N2CCN(C)CC2)cc1", "note": "(centres undefined)", "survival": "60%"}, {"compound": "O=C(CSc1nccn1Cc1ccc(Cl)cc1)Nc1nc2ccccc2s1", "survival": "0% (active)"}, {"compound": "Cc1ccccc1OCCn1c(CCNC(=O)C(C)(C)C)nc2ccccc21", "survival": "75%"}, {"compound": "Fc1ccc(Nc2c(-c3ccco3)nc3ccccn23)cc1", "survival": "69%"}, {"compound": "CC(=O)N1c2ccc(S(=O)(=O)N3CCCCCC3)cc2CC1C(=O)NCc1ccccc1F", "note": "(centres undefined)", "survival": "131%"}, {"compound": "Cc1ccc(-c2cnc(NCc3ccc(C(F)(F)F)cc3)n2C)cc1", "survival": "-13% (active)"}, {"compound": "CCN(C(=O)c1cc2c(s1)-c1ccccc1OC2)c1cc(Cl)ccc1OC", "survival": "8% (active)"}, {"compound": "Cc1cc(C(=O)NCc2ccccc2)c2c(C)nn(-c3cccc(F)c3)c2n1", "survival": "14% (active)"}, {"compound": "Cc1cc(C)n(-c2nc3ccccc3nc2Nc2ccc(Cl)c(C(=O)OC(C)C)c2)n1", "survival": "84%"}, {"compound": "CCC1CCc2nc3sc(C(=O)Nc4ccc(F)cc4F)c(N)c3cc2C1", "note": "(centres undefined)", "survival": "92%"}, {"compound": "Cc1ccc(S(=O)(=O)N2Cc3ccccc3CC2C(=O)N(C)C)cc1", "note": "(centres undefined)", "survival": "102%"}, {"compound": "COc1cccc(OCc2nnc(SCC(=O)O)o2)c1", "survival": "98%"}, {"compound": "Cc1ccc(Sc2c(C)nn(C(=O)COc3ccccc3Br)c2C)cc1", "survival": "90%"}, {"compound": "CC(C)(C)c1ccc(-c2noc(CCC(=O)Nc3cccc(Cl)c3)n2)cc1", "survival": "87%"}, {"compound": "O=C(Oc1ccccc1Cl)c1cc(-c2ccc3c(c2)OCCO3)on1", "survival": "-7% (active)"}, {"compound": "Cc1cc(-n2c(C)nc3ccccc3c2=O)ccc1NC(=O)c1ccccc1[N+](=O)[O-]", "survival": "88%"}, {"compound": "COc1ccc(NC(=O)Cn2cc(S(=O)(=O)N3CCN(c4ccccc4F)CC3)c3ccccc3c2=O)cc1Cl", "survival": "100%"}, {"compound": "O=C(c1nc(-c2ccc(Cl)cc2)n2c1CCCCC2)N1CCN(c2ccc(F)cc2)CC1", "survival": "70%"}, {"compound": "O=C(CCn1cnc2onc(-c3ccc(F)cc3)c2c1=O)N1CCN(c2ccccc2F)CC1", "survival": "-6% (active)"}, {"compound": "CCOC(=O)C(C)(C)Sc1nnc(COc2ccccc2)n1CC", "survival": "100%"}]}]}
